This is a sample that favours compounds with a hit; in the whole collection about 18% have one here.
DT40 TDP1 CPT – qHTS for Inhibitors of human tyrosyl-DNA phosphodiesterase 1 (TDP1): qHTS in cells in presence of CPT; Potency, µM (series often up to 46.2 µM), for inactives: top-dose activity change, negative = growth inhibition, hits mostly inhibitors; AID 686979, 2013; chicken DT40 Tdp1-/-;hTDP1 cells + 20 nM CPT, ATP luminescence, 48 h; 420,000 tested, 12% active; further: nearly all actives have a fitted effect of over 55% in size
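Cell growth measured by CellTiter-Glo luminescence after a minimum 48 h, 37 C compound exposure with 20 nM CPT in Tdp1-knockout DT40 cells stably expressing hTDP1, seeded 400/well; qHTS titration format.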
KAT2A inh – qHTS Assay for Inhibitors of GCN5L2. Histone acetyltransferase KAT2A (Homo sapiens), Q92830. GCN5L2 HAT assay, ThioGlo1 CoA-SH fluorescence. Potency, µM (top dose mostly 58.9 µM), for the others: at the top dose activity change, negative = inhibition, most hits filed as inhibitors. 390,000 tested, 0.21% active
Target sequence (Q92830 whole entry, looked up): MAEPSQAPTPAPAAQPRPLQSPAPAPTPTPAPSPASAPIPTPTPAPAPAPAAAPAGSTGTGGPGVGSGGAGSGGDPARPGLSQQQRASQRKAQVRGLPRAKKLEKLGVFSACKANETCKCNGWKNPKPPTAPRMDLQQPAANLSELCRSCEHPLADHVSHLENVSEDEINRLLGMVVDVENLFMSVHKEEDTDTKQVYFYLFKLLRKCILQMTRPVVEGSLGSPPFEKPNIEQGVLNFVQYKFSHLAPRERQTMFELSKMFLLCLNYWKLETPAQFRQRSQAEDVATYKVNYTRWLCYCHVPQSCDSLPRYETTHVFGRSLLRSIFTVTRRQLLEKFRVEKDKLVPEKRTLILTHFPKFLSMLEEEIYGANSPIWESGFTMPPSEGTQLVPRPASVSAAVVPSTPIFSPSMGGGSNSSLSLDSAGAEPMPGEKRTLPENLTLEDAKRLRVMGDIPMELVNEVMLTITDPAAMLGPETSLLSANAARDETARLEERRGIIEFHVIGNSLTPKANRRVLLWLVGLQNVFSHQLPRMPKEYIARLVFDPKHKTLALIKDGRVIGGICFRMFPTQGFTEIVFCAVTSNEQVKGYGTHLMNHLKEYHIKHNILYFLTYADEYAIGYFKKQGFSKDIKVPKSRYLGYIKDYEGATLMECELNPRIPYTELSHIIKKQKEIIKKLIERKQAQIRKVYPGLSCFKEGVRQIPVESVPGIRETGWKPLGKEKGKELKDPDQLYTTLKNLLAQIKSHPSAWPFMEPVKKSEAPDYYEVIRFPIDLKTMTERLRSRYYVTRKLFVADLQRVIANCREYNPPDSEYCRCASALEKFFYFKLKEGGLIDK
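Titration-based screen in which CoA formation is detected via maleimide probe ThioGlo1 (50uM) turning fluorescent on thiol reaction; substrates H3(1-25) 75uM and acetyl-CoA 70uM, GCN5L2 20nM, 20 min incubation at room temperature.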
TDP1 inh – qHTS Assay for Inhibitors of Tyrosyl-DNA Phosphodiesterase (TDP1); Tyrosyl-DNA phosphodiesterase 1 (Homo sapiens), Q9NUW8; recombinant TDP1, AlphaScreen DNA substrate cleavage; Potency, µM (titrated, usually from 130 µM), for the others: top-dose activity change, negative = inhibition, usual class: inhibitors; 350,000 tested, 0.28% active; further: nearly all actives have a fitted effect of over 40% in size
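E. coli-derived human Tdp1, 1 nM final. Cpd preinc 15 min RT; substrate 15 nM final, 5 min RT; AS bead mix 10 ug/ml final, 10 min RT. Signal loss = tyrosine-FITC cleavage. No-enzyme wells = max signal.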
DT40 TDP1 no CPT – qHTS for Inhibitors of human tyrosyl-DNA phosphodiesterase 1 (TDP1): qHTS in cells in absence of CPT; DT40 Tdp1-/- hTDP1 cells, no CPT, ATP luminescence, 48 h; Potency, µM (top dose mostly 46.2 µM), without a hit: at the top dose activity change, negative = growth inhibition, actives largely listed as inhibitors; 420,000 tested, 15% active; AID 686978, 2013; further: nearly all actives have a fitted effect of over 55% in size
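No-CPT arm: Tdp1-/-;hTDP1 DT40 cells (400/well) plus compounds, incubated ≥48 hr at 37 °C. Readout CellTiter-Glo luminescence.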
PLK1 PBD inh – qHTS for Inhibitors of PLK1-PDB (polo-like kinase 1 - polo-box domain): Primary Screen. Serine/threonine-protein kinase PLK1 (Homo sapiens), P53350. 360,000 tested, 2.8% active. Potency, µM, inactives show max response, negative = inhibition, most hits filed as inhibitors. Plk1 PBD binding of FITC phosphopeptide, fluorescence polarization; further: series mostly up to about 57 µM; nearly all actives have a fitted effect of over 65% in size
VDR inh – Inhibitors of the vitamin D receptor (VDR): qHTS | Vitamin D3 receptor (Homo sapiens), P11473 | VDR-SRC2-3 peptide fluorescence polarization, 2 h | Potency, µM, for the others: max response, negative = inhibition, hits mostly inhibitors | 400,000 tested, 0.93% active
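FP read-out; VDR + SRC2-3 coactivator peptide; 23 nl compound by pintool; 2 h RT incubation; reagents held at 4 deg C, protected from light.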
Active calls of the source: *; ? = inconclusive; · = no result given; [ ] = another dose, or the depositor's remark. The call rests on the fitted dose curve; in most records, active means well fitted curve in the direction sought with a large enough effect; inconclusive means small, poorly fitted or top-dose-only effect, or another doubt; inactive means no such curve, though single readings can be large; an effect the other way counts as inactive or inconclusive. On the % scale 0 is the no-effect control and ±100 the full control effect; potency means the concentration at half of the fitted maximal effect.

SMILES	DT40 TDP1 CPT	KAT2A inh	TDP1 inh	DT40 TDP1 no CPT	PLK1 PBD inh	VDR inh
CCOC(=O)C1=C(C)N(C)C(=S)NC1c1cc(OC)ccc1OC (configuration not stated)	?	-3%	6%	21µM*	-14%	-4%
COc1ccc(CCNC(=O)c2cc3c(-c4ccccc4F)nn(C)c3s2)c(OC)c1	6.5µM*	-8%	4%	5.8µM*	·	-17%
Cc1c2cnn(CC(=O)N3CCN(c4ccccc4)CC3)c(=O)c2c(C)n1Cc1ccccc1Cl	?	1%	3%	2%	·	1%
CCn1c(C)c(C)c2cc(C(=O)N3CCN(c4ccccc4)CC3)ccc21	18µM*	1%	14%	?	0%	5%
CCOC(=O)c1c(C)nc2cc(C)cc(C)n12	1%	-14%	0%	-9%	2%	11%
COc1ccc(NC(=O)c2ccc(COCC(F)(F)C(F)F)cc2)cc1OC	-7%	-7%	1%	-45%	-3%	-2%
c1ccc(-c2nc(-n3ccnc3)nc(-n3ccnc3)n2)cc1	21µM*	9%	0%	10µM*	-6%	10%
Cn1c(N)c(C(=O)COC(=O)c2ccccc2C(=O)c2ccccc2)c(=O)n(C)c1=O	?	1%	3%	-4%	-11%	-6%
CCOC(=O)Cn1nc(-c2ccc(F)cc2)cc(Cc2ccccc2)c1=O	-23%	24%	·	-3%	-5%	-9%
CCOc1cc(/C=N\NC(=O)CN2CCOCC2)ccc1OCc1ccc(F)cc1	1%	0%	8%	?	-7%	2%
CC(=O)Nc1ccc(S(=O)(=O)NCC(=O)NC(C)c2ccc(S(N)(=O)=O)cc2)cc1 (configuration not stated)	1%	2%	0%	4%	-11%	-1%
O=C(NCc1ccc(Cl)cc1)C1CCC(CNS(=O)(=O)c2ccccc2)CC1 (configuration not stated)	-22%	-3%	-7%	?	4%	-1%
COc1ccc(NC(=O)CCSCCc2ccccn2)cc1OC	17%	-12%	2%	-2%	-11%	16%
CC(=O)Nc1sc2c(c1C(N)=O)CCC2	-2%	1%	3%[56.1 µM]	-27%	-4%	5%
Cc1sc(NC(=O)CN2CCCC2)nc1-c1ccc2c(c1)CCN2C(=O)c1ccc(F)cc1	?	-13%	·	18µM*	-14%	-2%
CC(NCc1cccc(S(=O)(=O)N(C)C)c1)c1ccc(F)cc1 (configuration not stated)	-6%	-5%	0%	3%	-1%	-19%
CCc1nc2ccc(C(=O)N3CCN(C(=O)c4ccco4)CC3)cn2c1N(C)Cc1cccs1	?	·	·	?	-3%	·
O=C(NCc1ccco1)c1ccc2c(c1)N(Cc1c(F)cccc1Cl)C(=O)c1ccccc1S2	?	-5%	9%	16µM*	·	-7%
COc1cccc(CN2CCC2(C)C(=O)Nc2ccc(C)c(O)c2)c1F (configuration not stated)	12µM*	·	·	12µM*	-2%	·
COc1ccc(NC(=O)Nc2nc3c(s2)CCCC3)cc1	?	-1%	2%	23µM*	4%	-8%

Screens as filed in PubChem BioAssay.
